Hit rate of the full screen: of about 190,000 compounds, about 1,900 (1%) were called active. The sample holds actives, similar compounds and a random draw of the others, so the mix is not that of the screen.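 How the source made its calls: active means percentage of spot-positive cells more than 3 SD above its plate mean, without a fluorescence outlier flag or 80% toxicity; inconclusive means no clear call, values can overlap the other calls; inactive means the rest.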

A short description of this assay: autophagy modulators in MEF cells, primary screen, imaging, high-content, MEF GFP-LC3 (AID 463193).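 On % cells with GFP-LC3 spots: spot-positive cell cutoff set from DMSO-treated cells.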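 On toxicity: cell loss after 18 h compound exposure.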 The conditions noted are these: MEF GFP-LC3 puncta imaging, at 10 µM; % cells with GFP-LC3 spots: stronger effect = higher value; toxicity: measured here: cell loss, nuclei count.
Turning to `CC(=O)NC1=NN(C(C)=O)C(C)(c2ccc(Cl)s2)S1` (stereo unspecified), the % cells with GFP-LC3 spots was 21.9% (active) and the toxicity was 54.1%.
For `CCN(CC(=O)NCCc1ccccc1)S(=O)(=O)c1ccccc1` the same measures were 12% (inactive) and 29.2%.
The corresponding values for `CC(NC(=O)Nc1ccccc1)C(c1cccs1)N1CCN(c2ccccc2)CC1` (stereo unspecified) are 10.1% (inactive) and -0.847%.
For `COc1ccc(CN2CN(C3CCCC3)CSC2=S)cc1` the same measures were 6.4% (inactive) and -8.41%.
Turning to `COc1cccc(C(=O)N2CCCC(CCC(=O)NCc3ccc(F)c(F)c3)C2)c1` (stereo unspecified), the % cells with GFP-LC3 spots was 3.38% (inactive) and the toxicity is 5.82%.
In the case of `Cc1cccc(N(C(=O)Cc2cccs2)C(C(=O)NCc2ccco2)c2ccncc2)c1` (stereo unspecified), the % cells with GFP-LC3 spots was 0.45% (inactive) and the toxicity stood at 4.04%.
For `CCO[C@@H]1OC(C(N)=O)=C[C@H](c2ccc(Br)cc2)[C@H]1CCCO` the same measures were 18.2% (inactive) and 10.9%.
For `CCC(C)NC(=O)/C=C/c1ccc(S(=O)(=O)NCc2ccco2)cc1` (stereo unspecified) the same measures were 13.9% (inactive) and -4.92%.
The corresponding values for `Cc1ccc(N=Cc2c(O)n(-c3nccs3)c(=O)c3ccccc23)c(C)c1` are 60% (active) and -7.63%.
With `CCc1nc(Nc2ccc3nccnc3c2)c2oc3ccccc3c2n1`, the % cells with GFP-LC3 spots is 19% (active) and the toxicity stood at -4.67%.
With `COc1ccc2[nH]c(C)c(CCN(Cc3cccs3)C(=S)Nc3ccccc3OC)c2c1`, the % cells with GFP-LC3 spots was 12.3% (inactive) and the toxicity came to 16.6%.
Take `CCn1c(=N)c(C(=O)NCCCOC)cc2c(=O)n3cccc(C)c3nc21`: the % cells with GFP-LC3 spots was 6.38% (inactive) and the toxicity was 16.3%.
The corresponding values for `Fc1cc(Br)ccc1NC(=S)Nc1cccnc1` are 4.97% (inactive) and -1.9%.
Regarding `O=c1c2ccccc2nc(CSc2nnnn2-c2ccccc2)n1-c1ccccc1`, the % cells with GFP-LC3 spots is 39.8% (active) and the toxicity was -13.7%.
For `Cc1nc([N+](=O)[O-])c(NCCCO)n1Cc1ccccc1` the same measures were 43.4% (inactive) and 4.77%.
With `CCOC(=O)c1sc(NC(=O)CSc2nc(O)c(Cc3ccccc3)c(=O)[nH]2)nc1C`, the % cells with GFP-LC3 spots was 4.28% (inactive) and the toxicity stood at -1.5%.
For `Cc1nn(C)c(Oc2ccccc2)c1[N+](=O)[O-]`, the % cells with GFP-LC3 spots is 2.75% (inactive) and the toxicity was determined as -3.54%.
The corresponding values for `COc1cc2c(cc1OC)CC1(CCCCC1)N=C2` are 0.564% (inactive) and -2.01%.
For `CC1=CC(=C(C#N)c2nc3ccccc3s2)C=C(C)N1c1ccc(F)cc1F` the same measures were 27.8% (active) and 15.8%.
As for `CN(C)c1ccc(-n2cccc2/C=N/n2cnnc2)cc1`, the % cells with GFP-LC3 spots is 4.65% (inactive) and the toxicity is -2.02%.
For `CN(C)S(=O)(=O)N1CCN(c2ccc([N+](=O)[O-])cc2)CC1` the same measures were 20% (active) and 4.08%.
The corresponding values for `COc1ccccc1C(c1nnnn1CC1CCCO1)N1CCN(c2ccccc2)CC1` (stereo unspecified) are 0.609% (inactive) and -7.4%.
Regarding `Cc1cnc(C(=O)OCC(=O)NCCCc2ccccc2)cn1`, the % cells with GFP-LC3 spots is 19.9% (inactive) and the toxicity was found to be 14.4%.
The corresponding values for `COc1ccc2c(c1)CCc1c(C(=O)N3CCc4ccccc4C3)noc1-2` are 1.3% (inactive) and 5.85%.
For `COC(=O)c1ccc(C(=O)OC)c(NC(=S)N2CCN(c3cc(Cl)ccc3C)CC2)c1` the same measures were 12.5% (inactive) and 21.9%.
The corresponding values for `CC(=O)/C(=N\Nc1ccc(Cl)cc1Cl)Sc1cccc2cccnc12` are 80.1% (active) and -7.61%.
`Cc1ccc2nc(SCc3nnc(-c4ccccc4[N+](=O)[O-])o3)c(C#N)cc2c1`: the % cells with GFP-LC3 spots is 85.6% (active) and the toxicity amounted to 21.6%.
For `CCCc1[nH]nc2c1C(C1CC=CCC1)C(C#N)=C(N)O2` (stereo unspecified) the same measures were 8.01% (inactive) and 13%.
With `Cc1ccc(S(=O)(=O)N2CCCC2C(=O)OCc2nc3sc(C)c(C)c3c(=O)[nH]2)cc1` (stereo unspecified), the % cells with GFP-LC3 spots is 7.41% (inactive) and the toxicity was determined as 2.2%.
For `COc1ccc2cc(-c3[nH]ncc3CNCCn3nc(C)cc3C)ccc2c1` the same measures were 16.9% (inactive) and 22%.
For `CCCc1nc(NCc2ccc3c(c2)OCO3)c2nnn(Cc3ccccc3Cl)c2n1` the same measures were 15.7% (active) and 5%.
As for `CCN1CCN(C(c2cccnc2)c2cc(Cl)c3cccnc3c2O)CC1` (stereo unspecified), the % cells with GFP-LC3 spots was 0.145% (inactive) and the toxicity was 15.1%.
The corresponding values for `Nc1[nH]c(=S)nc2nc(-c3ccccc3)c(-c3ccccc3)nc12` are 14.2% (inactive) and 22.7%.
For `O=C(O)COc1ccc(/C=N/O)cc1Br` the same measures were 17% (inactive) and 9.84%.
In the case of `CN1CCN(NC(=O)c2ccc(S(=O)(=O)N3CCCCCC3)cc2)CC1`, the % cells with GFP-LC3 spots was 1.83% (inactive) and the toxicity turned out to be 28%.
For `O=C(CSc1nc(-c2ccco2)cc(C(F)(F)F)n1)N1CCc2ccccc2C1` the same measures were 0.274% (inactive) and -3.54%.
For the compound `Nc1nonc1-c1nc2ccccc2n1Cc1ccc(F)cc1`, the % cells with GFP-LC3 spots is 17.1% (inactive) and the toxicity was 0.606%.
The corresponding values for `CSc1ccc(/C=N\NC(=O)CC(=O)NC(C)C)cc1` are 3.73% (inactive) and 6.35%.
Regarding `Cc1ccc(Nc2ccccc2N)cc1`, the % cells with GFP-LC3 spots was 78% (active) and the toxicity is 27.6%.
The corresponding values for `CC(C)NC(=O)NC(=O)CSc1nnc(-c2ccccc2F)n1N` are 4.07% (inactive) and -3.54%.
For `Fc1cccc2ncnc(OCc3ccccc3)c12` the same measures were 3.59% (inactive) and -3.11%.
For `CCCc1[nH]nc2c1C(c1ccc(Br)s1)C(C#N)=C(N)O2` (stereo unspecified) the same measures were 13.3% (active) and 8.15%.
As to `Cc1cccc(-n2ncc3c(N4CCc5ccccc54)ncnc32)c1`, the % cells with GFP-LC3 spots is 1.09% (inactive) and the toxicity is -9.01%.
For `COc1ccc(NC(=O)N2CCC(Cc3ccccc3)CC2)cc1` the same measures were 5.76% (inactive) and -6.26%.
The corresponding values for `CN=c1scc(-c2cc(OC)ccc2OC)n1/N=C/c1c(C)[nH]c2ccccc12` are 8.49% (inactive) and 3.61%.
The corresponding values for `COc1ccc(C)c(Cn2c(-c3nonc3N)nc3ccccc32)c1` are 25% (active) and 49.2%.
As for `O=C(NC1CCCCC1)C1CCCN(S(=O)(=O)c2ccc(Br)s2)C1` (stereo unspecified), the % cells with GFP-LC3 spots was 0.705% (inactive) and the toxicity is 2.95%.
The corresponding values for `COC(=O)NNC1=CC(=O)CC(C)(C)C1` are 0.796% (inactive) and -6.02%.
Regarding `CC(=O)c1ccc(N=C2SCCCN2C(=O)C2CCCCC2)cc1`, the % cells with GFP-LC3 spots was 1.47% (inactive) and the toxicity is -1.61%.
For `Cc1ccc(NC(=O)c2ccccn2)cc1S(=O)(=O)N1CCOCC1` the same measures were 7.19% (inactive) and 21.1%.
For `O=[N+]([O-])/C(N=Nc1ccccc1)=N\Nc1ccccc1` the same measures were 16.1% (inactive) and 8.32%.
For `CCc1ccc2c(c1)cc(CN(C(=S)Nc1ccccc1Cl)C1CC1)c1nnnn12` the same measures were 19.7% (active) and 11.8%.
On to `O=[N+]([O-])c1ccc(Sc2n[nH]c(-c3ccco3)n2)nc1`, for which the % cells with GFP-LC3 spots is 0% (inactive) and the toxicity came out at 4.9%.
The corresponding values for `COc1ccc(N2CCN(C(=O)CNS(=O)(=O)c3ccc(C)c(C)c3)CC2)cc1` are 0.151% (inactive) and -10.1%.
As for `COc1ccc(NC(=O)COC(=O)c2ccncc2)c(OC)c1`, the % cells with GFP-LC3 spots was 4.41% (inactive) and the toxicity is 21.4%.
The corresponding values for `COc1cccc2cc(S(=O)(=O)c3ccc(C)cc3)/c(=N/NS(=O)(=O)c3ccc(C)cc3)oc12` are 5.62% (inactive) and 3.69%.
The corresponding values for `COc1cccc2c(O)cc(=O)n(C)c12` are 6.52% (inactive) and 15.8%.
The corresponding values for `Cc1cc(C(=O)N/N=C/c2ccc(O)c([N+](=O)[O-])c2)c(C)n1-c1ccc(F)cc1` are 6.11% (inactive) and 2.16%.
`CC(=O)c1sc(NC(=O)CCCOc2ccccc2C)nc1C`: the % cells with GFP-LC3 spots was 7.71% (inactive) and the toxicity is 7.95%.
The corresponding values for `O=C(Nc1cccc(F)c1)c1ccc(S(=O)(=O)N2CCCC2)cc1` are 2.96% (inactive) and -0.834%.
The corresponding values for `O=C(Cc1ccccc1)NNS(=O)(=O)c1ccc([N+](=O)[O-])cc1` are 5.31% (inactive) and -4.08%.
For `Cc1cccc2cc3c(N)c(C(=O)N4CCCc5ccccc54)sc3nc12` the same measures were 34.9% (active) and 33.8%.
With `COc1ccc(CCc2nnc(CCC(=O)NCc3cnn(-c4ccccc4C)c3)o2)cc1`, the % cells with GFP-LC3 spots is 10.6% (inactive) and the toxicity is -18.2%.
For `CCN1C(=O)/C(=C\N2CCN(c3ccccc3)CC2)SC1=S` the same measures were 1.26% (inactive) and -4.66%.
For `CCOC12CC(C)(C)CC(C)(CC3=C1C(=O)CC(C)(C)C3)C2` (stereo unspecified) the same measures were 4.26% (inactive) and 3.51%.
For `O=C(NCCc1c[nH]c2ccccc12)C(=O)NCC1CCCO1` (stereo unspecified) the same measures were 2.06% (inactive) and 4.43%.
On to `COC(=O)[C@@H]1CC[C@H](C)[C@@H](c2ccc(C)cc2)N1C(=O)c1ccc(/C=N/O[C@H](C)c2cn([C@@H]3COC[C@H]3O)nn2)cc1`, for which the % cells with GFP-LC3 spots is 9.78% (inactive) and the toxicity was found to be 5.86%.
For `CCCCCC1CCC(c2nnc(SCC(C)=O)o2)CC1` (stereo unspecified) the same measures were 10.7% (active) and -6.19%.
The corresponding values for `O=C(NNC(=O)c1cc2c(s1)CCCC2)c1ccccc1` are 9.94% (inactive) and -13.8%.
For `CCCN1CC=C2C(C#N)=C(N)C(C#N)(C#N)C(c3cc(OC)ccc3OC)C2C1` (stereo unspecified) the same measures were 99.7% (active) and 9.7%.
On to `O=C(O)c1cccc(N=NN2CCCCCC2)c1`, for which the % cells with GFP-LC3 spots is 6.85% (inactive) and the toxicity amounted to -1.54%.
For `CSc1ccc(CCNC(=O)C2CCN(c3nnc(-n4cccc4)s3)CC2)cc1` the same measures were 4.67% (inactive) and 3.56%.
Regarding `COc1ccc(Nc2ncc(F)c(N3CCOCC3)n2)cc1`, the % cells with GFP-LC3 spots was 7.22% (inactive) and the toxicity was 8.68%.
In the case of `Cc1ccc(CC(=O)Nc2ccc(OC(F)F)c(Cl)c2)cc1C`, the % cells with GFP-LC3 spots was 6.36% (inactive) and the toxicity stood at -11.9%.
Turning to `CC(C)C(=O)Nc1c(O)c2ccccc2[nH]c1=O`, the % cells with GFP-LC3 spots was 0.457% (inactive) and the toxicity is 5.73%.
The corresponding values for `O=C(c1cccc(C(=O)N2CCN(c3ccc(F)cc3)CC2)c1)N1CCN(c2ccc(F)cc2)CC1` are 13% (inactive) and -26%.
As to `O=c1[nH]c(=S)[nH]c2[nH]c(=S)[nH]c12`, the % cells with GFP-LC3 spots was 16.3% (inactive) and the toxicity was 14.2%.
For `Cc1ccc(NC2=C(Cl)C(=O)OC2OC(=O)c2ccccc2C)cc1` (stereo unspecified) the same measures were 9.77% (inactive) and 12.9%.
For `CC1CCc2sc(C(=O)N/N=C/C3CCCCC3)cc2C1` (stereo unspecified) the same measures were 20.3% (active) and -2.28%.
For `COC(=O)c1sc(N)c(C(=O)OC)c1COC(=O)CNS(=O)(=O)c1ccc(C)cc1` the same measures were 2.17% (inactive) and -4.43%.
`CCOC(=O)CC(=O)CSc1nc(-c2ccccc2)cc(-c2ccc(Cl)cc2)c1C#N`: the % cells with GFP-LC3 spots was 3.63% (inactive) and the toxicity worked out at -4.4%.
For `CCOC(=O)/C(C#N)=C/c1cn(CCC(=O)O)nc1-c1ccc(Br)cc1` the same measures were 0.855% (inactive) and -6.28%.
Consider `Cc1cc(C)c(S(=O)(=O)NCCCN2CCOCC2)cc1Br`, for which the % cells with GFP-LC3 spots is 19.8% (active) and the toxicity was 9.5%.
In the case of `Clc1cc(-c2ccc(/C=N/n3cnnc3)o2)ccc1Br`, the % cells with GFP-LC3 spots is 8.69% (inactive) and the toxicity is 20.9%.
The corresponding values for `CN(C)Cc1ccccc1C1(O)c2ccccc2CSc2ccccc21` (stereo unspecified) are 12% (active) and -6.62%.
For `Cc1cc(C)c2c(n1)nn1c(-n3ccnc3)cc(C)nc21` the same measures were 2.18% (inactive) and 8.53%.
For the compound `Cc1ccc(C(=O)NCC2CCCO2)o1` (stereo unspecified), the % cells with GFP-LC3 spots is 12.6% (inactive) and the toxicity was -1.73%.
The corresponding values for `COc1ccc(N2CCN(c3ccc([N+](=O)[O-])cc3Cl)CC2)cc1` are 3.9% (inactive) and 14.4%.

These data come from PubChem BioAssay AID463193 (University of Pittsburgh Molecular Library Screening Center, 2010).
